# From PubChem
# An excerpt weighted towards active compounds, which were near 15% of everything screened.
# Gal4-VP16 FLuc: counter-screen for ROR gamma inhibitors: Gal4-VP16 reporter. Drosophila S2 Gal4-VP16 UAS-luciferase, luminescence, 20 h. Potency, µM (doses to about 53.6 µM), without a hit: at the highest dose activity, negative = inhibition, actives largely listed as inhibitors. 3.5% of 310,000 active. AID 2546;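 further: Gal4-VP16 expression switched on by copper sulfate through the metallothionein promoter; nearly all actives have a fitted effect of over 50% in size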
# 12-LOX inh: blocks human arachidonate 12S-lipoxygenase; purified 12hLO, xylenol orange hydroperoxide absorbance; Potency, µM (titrated, usually from 108 µM), for inactives: at the top dose activity change, negative = inhibition, most hits filed as inhibitors; 1.1% of 580,000 active
# Target sequence (P18054 whole entry, looked up): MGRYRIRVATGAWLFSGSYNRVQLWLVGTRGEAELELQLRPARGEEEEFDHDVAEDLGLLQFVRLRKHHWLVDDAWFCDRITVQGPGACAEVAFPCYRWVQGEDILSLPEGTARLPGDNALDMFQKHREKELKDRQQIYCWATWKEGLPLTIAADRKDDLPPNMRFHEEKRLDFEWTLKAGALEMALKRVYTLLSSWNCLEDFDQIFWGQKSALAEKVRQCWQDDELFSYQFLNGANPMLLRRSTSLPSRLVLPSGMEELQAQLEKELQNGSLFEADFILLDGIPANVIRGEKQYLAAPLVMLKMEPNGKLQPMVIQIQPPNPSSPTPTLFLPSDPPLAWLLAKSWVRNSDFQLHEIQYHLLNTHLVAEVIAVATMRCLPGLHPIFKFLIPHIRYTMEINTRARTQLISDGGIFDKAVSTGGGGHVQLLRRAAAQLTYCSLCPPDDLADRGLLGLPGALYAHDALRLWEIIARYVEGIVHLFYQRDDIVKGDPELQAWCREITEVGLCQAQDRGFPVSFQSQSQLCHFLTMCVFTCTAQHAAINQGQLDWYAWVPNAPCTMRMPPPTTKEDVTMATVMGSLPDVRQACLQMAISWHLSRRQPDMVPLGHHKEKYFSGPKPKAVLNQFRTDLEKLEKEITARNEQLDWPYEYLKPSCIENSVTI
#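 Purified human 12hLO (150 nM final) in 25 mM Hepes, 0.01% Triton X-100, pH 7.0 was preincubated 15 min at room temperature with compound. Then 40 uM arachidonic acid was added, 30 min. Hydroperoxide was read by Fe-XO absorbance ratio 573/405 nm.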
# TDP1 cell CPT: growth inhibition of DT40 Tdp1-/-;hTDP1 cells with camptothecin (screen for TDP1 inhibitors); chicken DT40 Tdp1-/-;hTDP1 cells + 20 nM CPT, ATP luminescence, 48 h; Potency, µM (series often up to 46.2 µM), without a hit: top-dose activity change, negative = growth inhibition, most hits filed as inhibitors; 12% of 420,000 active; further: nearly all actives have a fitted effect of over 55% in size
#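 Chicken DT40 Tdp1-/- cells stably complemented with human TDP1 were seeded at 400 cells/well in medium containing 20 nM camptothecin, exposed to pin-transferred compounds, and grown at 37 °C for at least 48 hr. Viability was read as ATP luminescence.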
# RORg inh: ROR gamma (mouse) transcription inhibition. P51450. AID 2551. 5.4% of 310,000 active. Potency, µM (doses to about 53.6 µM), for inactives: top-dose activity change, negative = inhibition, actives largely listed as inhibitors. Drosophila S2 Gal4-RORgamma UAS-luciferase reporter, 20 h; further: nearly all actives have a fitted effect of over 60% in size
#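 Luminescence from a UAS-regulated Photinus luciferase reporter in stably transfected Drosophila Schneider cells is measured; decreased signal marks ROR gamma inhibition. Fusion expression is induced by 700 uM copper sulfate for 20 hr.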
# TDP1 cell noCPT: qHTS for Inhibitors of human tyrosyl-DNA phosphodiesterase 1 (TDP1): qHTS in cells in absence of CPT. DT40 Tdp1-/- hTDP1 cells, no CPT, ATP luminescence, 48 h. Potency, µM (highest dose often 46.2 µM), for the others: at the top dose activity change, negative = growth inhibition, hits mostly inhibitors. 15% of 420,000 active; further: nearly all actives have a fitted effect of over 55% in size
#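 Growth of hTDP1-complemented DT40 Tdp1-knockout cells is measured by ATP luminescence after at least 48 hr compound exposure at 37 °C, with DMSO substituting for the 20 nM CPT used in the parallel screen.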
# ELG1 DNA repair: blocks ELG1-dependent DNA repair in HEK293T cells. AID 504467. 2.3% of 330,000 active. HEK293T ELG1-luciferase reporter, luminescence, 16 h; DNA damage induced by 5-fluorouridine. Potency, µM (doses to about 46.1 µM), for the others: top-dose activity change, negative = inhibition, most hits filed as inhibitors; further: nearly all actives have a fitted effect of over 55% in size
#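 Overnight (16 hr) co-exposure of 2,000 cells/well to 5-fluorouridine and compound at 37 °C preceded detection. Luciferase was quantified via ONE-Glo luminescence; loss of signal denotes inhibition.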
# Numbers without * were called inactive; ? = inconclusive; / = not tested or not shown; [ ] = another dose, or the depositor's remark. The call rests on the fitted dose curve; in most records, active means well fitted curve in the direction sought with a large enough effect; inconclusive means small, poorly fitted or top-dose-only effect, or another doubt; inactive means no such curve, though single readings can be large; an effect the other way counts as inactive or inconclusive. On the % scale 0 is the no-effect control and ±100 the full control effect; potency means the concentration at half of the fitted maximal effect.
SMILES,Gal4-VP16 FLuc,12-LOX inh,TDP1 cell CPT,RORg inh,TDP1 cell noCPT,ELG1 DNA repair
O=C(CSc1nnc(-c2ccco2)n1Cc1ccco1)NCc1ccccc1,-6.9%,0.0%,-0.5%,1.9%,-21.2%,-11.4%
O=C(O)c1nn(CC(=O)N2CCCCC2)c(=O)c2ccccc12,/,-11.5%,/,/,/,/
Cc1sc(-n2cnnn2)c(C(=O)Nc2ccc3c(c2)OCCO3)c1C,/,1.4%,/,/,/,/
COc1ccc(-c2nc(Cn3nc(C)c4c(C)onc4c3=O)c(C)o2)cc1,/,-6.9%,/,/,/,/
Cc1oc2c(c1C(=O)N1CCN(C3CCCC3)CC1)CN(Cc1cccc(F)c1)CC2,/,8.91µM*,/,/,/,/
O=C(N/N=C/c1cc(Cl)cc([N+](=O)[O-])c1O)c1ccc2c(c1)OCO2,0.891µM*,-13.4%,16.4µM*,0.794µM*,9.2µM*,?
CC(CCc1ccccc1)NC(=O)c1ccc(NC(=O)c2ccccc2)cc1 (stereo not given),?,-17.2%,14.6µM*,2.82µM*,10.3µM*,-16.1%
COc1ccc(-n2c(=O)/c(=C\c3cccs3)s/c2=C(/C#N)C(=O)N2CCN(C)CC2)cc1,?,?,-25.6%,?,23.1µM*,?
CCN(CC)C(=O)c1ccc(COc2ccc(Cl)c(C)c2)o1,?,-28.2%,16.4µM*,?,13µM*,?
O=C(CSc1nnc(CNc2ccc(F)cc2)n1CC1CCCO1)Nc1ccccc1 (stereo not given),-3.3%,-12.1%,20.6µM*,6.7%,?,-13.3%
Oc1cnc2ccccc2c1CN1CCOCC1,-4.2%,-23.5%,?,9.7%,-26.8%,?
Cc1c(C(=O)N/N=C/c2cccs2)nnn1-c1nonc1N,?,-2.1%,11.2%,11.2µM*,-2.8%,19.0%
CCc1ccc(NC(=O)CSc2nccn2-c2cccc(C)c2C)cc1,/,-2.8%,23.1µM*,/,20.6µM*,/
CCCCOC(=O)c1ccc(NC(=O)Cc2coc3ccc(C(C)C)cc23)cc1,/,-9.1%,25.9µM*,/,23.1µM*,/
COc1cccc(C(=O)N2CCC3(CC2)CC(OC)CCO3)c1 (stereo not given),/,34.1%,/,/,/,/
COC(=O)c1c(NC(=S)NN2CCN(C)CC2)sc2c1CCC(C)C2 (stereo not given),5.01µM*,-23.3%,?,2µM*,?,13.2%
COC1=CC(=O)C(O)=C/C1=C\C=C\c1ccccc1,12.6µM*,/,2.59µM*,-94.6%,4.61µM*,/
Cc1ccc(NC2=C(C(=O)c3ccccc3)N(C)S(=O)(=O)c3ccccc32)cc1,-4.4%,-13.6%,29.1µM*,-1.4%,25.9µM*,-25.3%
c1ccc(-c2nnc(N3CCOCC3)nc2-c2ccccc2)cc1,-2.9%,-25.6%,16.4µM*,?,?,-9.2%
CN(C)C(=O)C(Sc1nc2ccccc2o1)c1ccccc1 (stereo not given),/,2.2%,/,/,/,/
CN(C(=O)c1cnc(N2CCN(c3ncccn3)CC2)c2ccccc12)c1ccc(Cl)cc1,-7.1%,27.7%,?,19.2%,20.6µM*,?
COc1ccccc1S(=O)Cc1ccc(C(=O)NC2CCCC2)o1 (stereo not given),-0.4%,-29.6%,-15.4%,0.6%,-18.4%,2.1%
COc1ccc(C2C=C(c3ccccc3)Nc3ncnn32)cc1 (stereo not given),3.9%,0.0%,18.4µM*,-39.4%,?,7.6%
CCc1c(C)c(C#N)c2nc3ccccc3n2c1Nc1cccc(C(F)(F)F)c1,/,?,16.4µM*,/,16.4µM*,/
O=C(NC1CCCCCC1)c1ccc(CS(=O)c2ccc(Br)cc2)o1 (stereo not given),/,-0.6%,?,/,?,/
COCCN1CC2(CCCN(Cc3ccc4ccn(C)c4c3)C2)CCC1=O (stereo not given),/,-9.2%,/,/,/,/
O=c1c(O)c(-c2ccc3c(c2)OCO3)oc2ccccc12,11.2µM*,?,18.4µM*,6.31µM*,?,?
COc1ccc(CNC(=O)C[C@H]2C(=O)N(c3ccccc3)C[C@@H]2Cc2ccccc2)cc1,-7.1%,-24.2%,?,26.2%,?,-17.6%
